Test results taken from PubChem BioAssay (NCI).
Compounds without any hit were thinned out: in the full panel of roughly 83,000, 20% have a hit.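 48-hour exposure, single concentration, 96-well plates; percent growth endpoint where 0 means no net growth. Active: below 10.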 Calls of active or inactive are those of the source.

Experiments:
Experiment in all cases: NCI-60 one-dose screen, 48 h (100 = growth as untreated, 0 = no growth, -100 = all killed)
Conditions in all cases: 10 µM unless noted
[1] = test system: SK-MEL-2 melanoma
[2] = test system: SN12C renal
[3] = test system: UO-31 renal
[4] = test system: TK-10 renal
[5] = test system: ACHN renal
[6] = test system: A498 renal
[7] = test system: CCRF-CEM leukemia
[8] = test system: MOLT-4 leukemia
[9] = test system: CAKI-1 renal

Measured: growth

Cc1nc2cc(Nc3nc(N4CCCCC4)nc(N4CCOCC4)n3)ccc2n1Cc1ccccc1
active: [3] 1.61% | [4] -32.9% | [5] -41.4%
inactive: [1] 19% | [2] 52.2% | [6] 38.8% | [7] 62.2% | [8] 36.4%

Cc1nc2cc(Nc3nc(Cl)nc(Nc4ccc(F)cc4)n3)ccc2n1Cc1ccccc1
inactive: [1] 111% | [2] 77.9% | [3] 80.7% | [4] 58.5% | [5] 36.2% | [6] 69.3% | [7] 78.5% | [8] 90.6%

COc1ccc(/C=N/NC(=O)c2cnn(CC(O)Cc3ccccc3)c2N)cc1OC1CCCC1 (stereo not given)
inactive: [1] 108% | [2] 95.4% | [3] 92.1% | [4] 99.4% | [5] 87.5% | [9] 77.9% | [7] 70.9% | [8] 66.6%

COc1ccc(Nc2[nH]n(C3=Nc4ccccc4Sc4ccccc43)c(=O)c2C#N)cc1
inactive: [1] 59.4% | [2] 50.1% | [3] 35.6% | [4] 65.9% | [5] 40.3% | [8] 46.5%

Cc1nc2ccc(Cl)cc2n1C
inactive: [1] 101% | [2] 101% | [3] 102% | [4] 97.2% | [5] 102% | [6] 95.5% | [7] 94.6% | [8] 97.7%

CCCN1CCN(c2ccc3nc(-c4ccc5nc(-c6ccc(C(F)(F)F)cc6)[nH]c5c4)[nH]c3c2)CC1
active: [1] 7.45% | [2] -69.2% | [4] -13% | [5] -99.9% | [7] -21.1% | [8] -38.6%
inactive: [3] 79.7% | [9] 59%

O=C1Nc2ccc(Cl)cc2/C1=N/N=C(c1ccccc1)c1ccccc1
inactive: [1] 103% | [2] 93.7% | [3] 63.9% | [4] 111% | [5] 87.5% | [9] 63% | [7] 92.7% | [8] 93.3%

COc1ccc(/C=N/OCC(O)CN2CCC(O)CC2)cc1OC1CCCC1 (stereo not given)
inactive: [1] 105% | [2] 103% | [3] 88.6% | [4] 106% | [5] 104% | [9] 95.4% | [7] 113% | [8] 106%

COC1(OC)C2(Cl)C=C(c3ccccc3)C1(Cl)C(Cl)=C2Cl (stereo not given)
inactive: [1] 87% | [2] 104% | [3] 70% | [4] 106% | [9] 92.7% | [6] 105% | [7] 91% | [8] 74.3%

COc1ccc(OC2=C(C#N)C(=N)N3c4ccccc4Sc4ccccc4C3N2)cc1 (stereo not given)
inactive: [1] 130% | [2] 94.3% | [3] 59.5% | [4] 120% | [5] 83.3% | [7] 80.9% | [8] 139%

O=S(=O)(Nc1ccccc1Cl)c1ccc(-c2cnc(C3CC3)o2)cc1
inactive: [1] 39% | [2] 48.3% | [3] 49.8% | [4] 61.9% | [5] 49.8% | [9] 38.1% | [7] 17.4% | [8] 40.9%

COc1cc2nc(N3CCC[C@H](NC4=CC(=O)c5ccccc5C4=O)C3)nc(N)c2cc1OC
inactive: [1] 111% | [2] 65.4% | [6] 93%
active: [3] -76.1% | [4] -72.6% | [5] -100% | [7] -23.5% | [8] -41.3%

CCC(=O)Nc1nnc(Cc2ccc(OC)c(OC)c2)s1
active: [1] -6.77% | [2] 2.77% | [4] -37.7% | [9] -33.6%
inactive: [3] 19.6% | [6] 85.2% | [7] 38.3% | [8] 48.9%

O=C(NCc1cccnc1)c1ccc([N+](=O)[O-])o1
active: [1] -16.7% | [2] -53.4% | [3] 2.12% | [4] -30.5% | [6] 9.84%
inactive: [5] 34.5% | [7] 54.4% | [8] 65.8%

COc1ccc(Nc2nc(NCCNc3ccnc4cc(Cl)ccc34)nc(N3CCOCC3)n2)cc1
active: [6] -17.7%
inactive: [1] 78.8% | [2] 61.4% | [3] 45.3% | [4] 103% | [5] 63.2% | [7] 56.4% | [8] 35.6%

C(=C\c1ccccc1)/CN1CCN(C(c2ccccc2)c2ccccc2)CC1
inactive: [1] 104% | [2] 90.4% | [3] 70.5% | [4] 110% | [5] 95.1% | [6] 69.5% | [7] 94.4% | [8] 90.2%
